# Out of some 69,000 compounds screened, about 1,000 (1.4%) showed an effect of 50% or more. Only a selection was taken, and strong results are over-represented in it overall.
# System: Leishmania donovani
# Assay: Leishmania intramacrophage assay
# Type: functional, organism-based
# Design: scale not given: in the data most compounds retested in dose-response had high values
compound,measurement,setting,value
Cc1ncc(CNCC(C)O)c2cc(C(=O)c3ccc(Br)cc3)oc12.Cl (stereo not drawn),Percent Effect,"30.3 µM, […]",46.85%
Cc1ncc(CNCCO)c2cc(C(=O)c3ccc(Br)cc3)oc12.Cl,Percent Effect,"30.3 µM, […]",52.55%
Cc1ncc(CNC(C)(C)CO)c2cc(C(=O)c3ccc(Br)cc3)oc12,Percent Effect,"30.3 µM, […]",44.76%
CCn1nc(C)c2ncnc(NCCn3cccn3)c21,Percent Effect,"30.3 µM, […]",-8.829%
N#Cc1ccc(N2CCC3(CC2)COCCN3Cc2cccnc2)cc1.O=C(O)C(F)(F)F,Percent Effect,"30.3 µM, […]",-0.3912%
CNc1ncc2c(n1)CN(C1CCCC1)C2=O,Percent Effect,"30.3 µM, […]",-21.11%
CNc1ncc2c(n1)CN(C1CC(C)(C)NC(C)(C)C1)C2=O,Percent Effect,"30.3 µM, […]",57.04%
CC1(C)CC(N2Cc3nc(N)ncc3C2=O)CC(C)(C)N1,Percent Effect,"30 µM, 30.03 µM",0.1811%
CCc1nsc(NC2CC(=O)N(C3CC3)C2)n1 (stereo not drawn),Percent Effect,"30.3 µM, […]",25.34%
Cc1ccc(-c2[nH]c3ccccc3c2C(=O)O)c(C)c1,Percent Effect,"30.3 µM, […]",12.49%
COCCN1CCC(CNC(=O)Nc2ccc(SC(F)(F)F)cc2)C1 (stereo not drawn),Percent Effect,"30.3 µM, […]",43.78%
COCCN1CCC(CNC(=O)Nc2ccc(F)c(Cl)c2)C1 (stereo not drawn),Percent Effect,"30.3 µM, […]",9.001%
COCCN1CCC(CNC(=O)Nc2ccc(-c3ccccc3)cc2)C1 (stereo not drawn),Percent Effect,"30.3 µM, […]",93.25%
Cc1cccc(CN2CCC3(CC(C(=O)NCC(C)C)=NO3)C2)c1 (stereo not drawn),Percent Effect,"30.3 µM, […]",14.53%
CN(Cc1ccc([S+](C)[O-])cc1)c1ccc(Br)cn1 (stereo not drawn),Percent Effect,"30.3 µM, […]",20.24%
CN(Cc1ccc([S+](C)[O-])cc1)c1ccc(C(F)(F)F)cn1 (stereo not drawn),Percent Effect,"30.3 µM, […]",54.49%
CN(Cc1ccccc1)c1ccc(C(F)(F)F)cn1,Percent Effect,"30.3 µM, […]",14.63%
Cn1ccnc1CN1CCCN(C(=O)CC(C2CC2)C2CC2)CC1,Percent Effect,30 µM,10.73%
Cn1nc(C(=O)NCc2ccccn2)c2c1CCS(=O)(=O)C2,Percent Effect,"30 µM, 30.03 µM",-1.622%
Cc1ncc(CNC(=O)c2nn(C)c3c2CS(=O)(=O)CC3)s1,Percent Effect,"30 µM, 30.03 µM",17.47%
Cn1nc(C(=O)NCc2cccs2)c2c1CCS(=O)(=O)C2,Percent Effect,"30.3 µM, […]",62.35%
CN1C(=O)CCCC12CCCN(Cc1cccs1)C2.O=C(O)C(F)(F)F (stereo not drawn),Percent Effect,"30.3 µM, […]",13.27%
OC(COCc1ccccc1F)CN1CCC(Cn2cccn2)CC1 (stereo not drawn),Percent Effect,"30.3 µM, […]",8.392%
Cc1ccc(CN2C[C@@H]3CN(C(=O)c4cccn4C)C[C@@H]3C2)cc1.O=C(O)C(F)(F)F,Percent Effect,"30.3 µM, […]",-2.2%
Cc1noc(CNc2c(N3CCCC3)cccc2N2CCCC2)n1,Percent Effect,"30.3 µM, […]",45.54%
Cc1noc(C)c1CNc1c(N2CCCC2)cccc1N1CCCC1,Percent Effect,"30.3 µM, […]",97.2%
COc1ccccc1N1CCC(NCc2c(C)noc2C)C1 (stereo not drawn),Percent Effect,"30.3 µM, […]",7.918%
Cc1cc(CN2CCC(N(C)Cc3noc(C4CC4)n3)C2)on1 (stereo not drawn),Percent Effect,30 µM,11.66%
O=C(c1ccncc1)N1CCCn2c(CN3CCCCC3)nnc2C1,Percent Effect,"30 µM, 30.03 µM",-1.304%
CN1CC(c2cc(O)nc(NCc3ccccc3Cl)n2)CC1=O (stereo not drawn),Percent Effect,"30.3 µM, […]",7.659%
Cc1nc(C2(O)CCCNCC2)sc1CCOc1ccccc1Cl.Cl (stereo not drawn),Percent Effect,"30.3 µM, […]",22.61%
Cc1ncc(C(=O)NCCOc2ccccc2F)c(C)n1,Percent Effect,"30.3 µM, […]",48.08%
Cc1nc(C2(O)CCCNCC2)sc1CCOc1ccccc1F.Cl (stereo not drawn),Percent Effect,"30.3 µM, […]",57.78%
CCN1CCCC(O)(c2nc(C)c(CCOc3ccccc3Cl)s2)CC1 (stereo not drawn),Percent Effect,"30.3 µM, […]",29.58%
CCN1CCCC(O)(c2nc(C)c(CCOc3ccccc3F)s2)CC1 (stereo not drawn),Percent Effect,"30.3 µM, […]",7.204%
CC/N=c1/c(NC(=O)C2CC2)c(O)oc2ccccc12,Percent Effect,"30.3 µM, […]",-64.73%
CNC(=O)C(C)(C)CNC(=O)Nc1ccc(C)cn1,Percent Effect,"30.3 µM, […]",-4.041%
CN1CCC(N2CCC(C(=O)N(C)C)CC2)CC1.O=C(O)C(F)(F)F.O=C(O)C(F)(F)F,Percent Effect,"30.3 µM, […]",15.52%
Cc1cc(C(=O)NCc2ccnc(N3CCN(C)CC3)c2)no1,Percent Effect,30 µM,35.55%
COCCCn1ccnc1-c1cnc(OC)nc1,Percent Effect,"30 µM, 30.03 µM",27.45%
COc1cc(-c2nccn2C(C)CCn2cccn2)cc2c1OCO2 (stereo not drawn),Percent Effect,"30.3 µM, […]",30.8%
COc1ncc(-c2nccn2C(C)CCn2cccn2)cn1 (stereo not drawn),Percent Effect,"30.3 µM, […]",51.46%
CCOCCNC(=O)c1cccnc1Sc1cc(OC)ccc1OC,Percent Effect,"30.3 µM, […]",14.43%
CC(NCC1CCN(CCO)CC1)c1ccc(C(F)(F)F)cc1 (stereo not drawn),Percent Effect,"30.3 µM, […]",77.37%
CC(NC1CCN(CCS(C)(=O)=O)CC1)c1ccc(Cl)cc1 (stereo not drawn),Percent Effect,"30 µM, 30.03 µM",14.89%
CC(NCC1CCN(CCO)CC1)c1ccc(Cl)cc1 (stereo not drawn),Percent Effect,"30.3 µM, […]",77.33%
Cc1ccc(CNC(=O)CNCC2CCN(CCO)CC2)s1,Percent Effect,"30.3 µM, […]",12.94%
CC(NCC1CCN(CCO)CC1)c1cccnc1 (stereo not drawn),Percent Effect,"30.3 µM, […]",10.64%
CC(NCC1CCN(CCO)CC1)c1cccc(Cl)c1 (stereo not drawn),Percent Effect,"30.3 µM, […]",73.65%
COc1ccc(CNCC2CCN(CCO)CC2)cc1F,Percent Effect,"30.3 µM, […]",13.13%
CC(NCC1CCN(CCO)CC1)c1ccc(OC(F)(F)F)cc1 (stereo not drawn),Percent Effect,"30.3 µM, […]",36.61%
COC1CCN(CCNC(=O)NC(C)c2cccc(Cl)c2)CC1 (stereo not drawn),Percent Effect,"30.3 µM, […]",6.711%
OCCN1CCN(CC(O)c2ccc(C(F)(F)F)cc2)CC1 (stereo not drawn),Percent Effect,"30.3 µM, […]",28.06%
CC(NCC1CCN(CCO)CC1)c1ccc(F)c(Cl)c1 (stereo not drawn),Percent Effect,"30.3 µM, […]",55.27%
CN(CC1CCN(CCO)CC1)CC(O)c1ccc(F)c(F)c1 (stereo not drawn),Percent Effect,"30.3 µM, […]",32.26%
O=C(O)C(F)(F)F.O=S(=O)(C1CC1)N1CCOCC2(CCN(c3ccccn3)C2)C1 (stereo not drawn),Percent Effect,"30 µM, 30.03 µM",-13.08%
CC(C)N(C)Cc1nnn2c1CN(Cc1cccnc1)CCC2.O=C(O)C(F)(F)F.O=C(O)C(F)(F)F.O=C(O)C(F)(F)F,Percent Effect,"30.3 µM, […]",-19.03%
FC(F)(F)c1cc(C2CCNCC2)nc(-c2ccsc2)n1,Percent Effect,"30.3 µM, […]",3.687%

# From ChEMBL document CHEMBL3988442, “University of Dundee, Small-Polar-MMV Screening Library” (2021)
